Data on five molecules can be found in PubChem BioAssay.

Values without a mark were called inactive. No rule for the calls is given here.

Pantothenate synthetase (Mycobacterium tuberculosis (strain ATCC 25618 / H37Rv)), sequence (P9WIL5 whole entry, looked up): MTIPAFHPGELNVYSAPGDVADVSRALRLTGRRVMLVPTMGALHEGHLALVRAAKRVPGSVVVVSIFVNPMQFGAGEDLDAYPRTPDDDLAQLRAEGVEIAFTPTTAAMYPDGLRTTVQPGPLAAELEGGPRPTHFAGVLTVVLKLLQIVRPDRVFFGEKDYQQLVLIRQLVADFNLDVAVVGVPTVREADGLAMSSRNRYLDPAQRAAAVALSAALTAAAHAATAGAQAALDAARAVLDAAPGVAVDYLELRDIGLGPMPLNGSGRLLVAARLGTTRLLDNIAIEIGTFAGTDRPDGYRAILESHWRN

This test concerns the target Pantothenate synthetase (Mycobacterium tuberculosis (strain ATCC 25618 / H37Rv)) (UniProt P9WIL5). As to the kind of experiment: Coupled enzyme confirmation of inhibitors against recombinant Mtb PanC (AID 375).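 Also: 0% = full reaction with vehicle and 100% = no enzyme background.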 The conditions noted are these: coupled enzyme assay; at 10 µM, active compounds read high.
With `COc1ccc(NC(=O)CCCN2C(=O)C3C4C=CC(C4)C3C2=O)c(OC)c1` (stereo not given), the inhibition is 2%. For `O=C(c1cnn2c1NC(c1ccco1)CC2C(F)(F)F)N1CCN(c2cccc(Cl)c2)CC1` (stereo not given) the value was 4%. For `COC(=O)CCCCC(=O)C1C(=O)CC(C)(C)C(C(=O)OC)C1=O` (stereo not given) the value was 0%; for `Cc1cccc(C)c1NC(=O)c1cc(S(=O)(=O)N2CCOCC2)ccc1F`, 0%. For `Cc1cccc2cc(CN(CCN3CCCC3)C(=O)NC3CCCCC3)c(=O)[nH]c12` the value was 0%.
